Efflux pump mplx: blocks antifungal efflux pumps in multiplex yeast assay; S. cerevisiae Candida pump triplex, Nile Red efflux; inhibition, % at 10 µM; 0.44% of 330,000 active; AID 485275;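 active = plate passing quality check with inhibition over a set limit, or well fluorescence over plate mean plus 4 SD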;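 note: Nile Red retained in pooled yeast measured as flow cytometry median fluorescence; higher means more Nile Red kept so more efflux inhibition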
PABP FP inh: PABP-poly(A) binding inhibition. PABP-poly(A) RNA binding, fluorescence polarization. 1% of 290,000 active. P11940. inhibition, % at 35 µM;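 note: calls also rest on retests at 20 µM and on dose response follow-up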
Target sequence (P11940 whole entry, looked up): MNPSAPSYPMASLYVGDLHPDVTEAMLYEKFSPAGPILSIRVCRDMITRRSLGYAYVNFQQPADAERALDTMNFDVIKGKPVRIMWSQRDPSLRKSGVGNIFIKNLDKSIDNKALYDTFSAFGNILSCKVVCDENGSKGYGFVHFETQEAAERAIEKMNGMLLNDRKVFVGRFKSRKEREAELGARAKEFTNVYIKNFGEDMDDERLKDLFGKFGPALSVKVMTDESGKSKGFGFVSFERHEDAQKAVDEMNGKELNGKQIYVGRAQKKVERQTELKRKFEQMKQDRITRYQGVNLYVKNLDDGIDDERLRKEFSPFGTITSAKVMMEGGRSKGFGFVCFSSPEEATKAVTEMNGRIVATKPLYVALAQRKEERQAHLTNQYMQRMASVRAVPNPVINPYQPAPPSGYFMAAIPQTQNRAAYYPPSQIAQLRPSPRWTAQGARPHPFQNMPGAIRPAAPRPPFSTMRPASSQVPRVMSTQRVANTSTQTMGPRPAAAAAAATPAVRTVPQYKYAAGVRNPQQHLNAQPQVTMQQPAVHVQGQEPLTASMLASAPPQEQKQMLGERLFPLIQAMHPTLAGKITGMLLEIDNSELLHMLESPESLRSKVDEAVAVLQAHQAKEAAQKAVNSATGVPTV
ALR H2O2 inh: blocks human ALR sulfhydryl oxidase activity | purified ALR, DTT oxidation, H2O2 HRP-luminol luminescence | AID 485317 | 3.8% of 290,000 active | P55789 | inhibition, % (no concentration beside the values);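 active = mean replicate inhibition above about 79%, with every replicate also reaching it, limit read from the data; inconclusive = only one of the two criteria met; inactive = mean below limit and not every replicate reaching it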
PABP1 MLLE inh: blocks PAM2 peptide binding to the PABP1 MLLE domain; inhibition, % at 20 µM; P11940; AID 588489; GST-MLLE / FITC-PAM2 fluorescence polarization; 0.36% of 360,000 active; in the data active = inhibition above about 35%, passing the limit was not always enough
UBC9 SUMO inh: inhibitors of human SUMOylation (UBC9); P63279; HTRF SUMOylation assay, SAE1/SAE2 + UBC9, in vitro; inhibition, % at 35 µM; 0.36% of 290,000 active; AID 2006; in the data active = inhibition above about 50%, passing the limit was not always enough; inconclusive = no clear call, values can overlap the other calls
eIF4H inh: inhibitors of RNA binding by human eIF4H; Q15056; eIF4H fluorescence polarization binding assay; inhibition, % at 35 µM; 0.94% of 290,000 active; AID 2012;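 note: calls also rest on retests at 20 µM and on dose response follow-up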
Of the large screens only hits and unclear results are named; the others gave an inactive call. An excerpt weighted towards active compounds, which were near 4.7% of everything screened. Unless noted, the rule behind the calls is not given here.

COc1cccc(-c2nc(CS(=O)CC(=O)NCc3ccccc3Cl)c(C)o2)c1 (stereo not given)	ALR H2O2 inh 99.1
O=C(COC(=O)Cc1n[nH]c(=O)c2ccccc12)Nc1c(Cl)cccc1C(F)(F)F	none (no result: PABP FP inh, UBC9 SUMO inh, eIF4H inh)
CCc1cc2c3c(c1)C(C)CC(C)(C)N3C(=O)/C2=C1\SC(=O)NC1=O (stereo not given)	ALR H2O2 inh 96.6
O=[N+]([O-])c1cc2oc3c(c2c(C=NCc2ccccc2)c1O)CCCC3	PABP FP inh active, eIF4H inh 76.5
C[C@@H]1CN([C@@H](C)CO)S(=O)(=O)c2ccc(Br)cc2O[C@H]1CN(C)Cc1ccc(-c2ccccc2)cc1	none (no result: Efflux pump mplx, PABP FP inh, ALR H2O2 inh, UBC9 SUMO inh, eIF4H inh)
O=C(COC(=O)/C=C/c1cc(Br)ccc1F)NC1CC1	none (no result: PABP FP inh, UBC9 SUMO inh, eIF4H inh)
O=S(=O)(c1cccc2cccnc12)N1CCc2ccccc21	none
CC1=CC(=O)C=C(C)C1=NOC(=O)c1cccc([N+](=O)[O-])c1	ALR H2O2 inh 100
Cc1cccn2c(=O)c3cc(C(=O)NCc4ccco4)c(=N)n(CCOCCO)c3nc12	PABP1 MLLE inh 58 (no result: PABP FP inh, UBC9 SUMO inh, eIF4H inh)
O=C1NN(c2ccc(Cl)c(Cl)c2)C(=O)/C1=C/c1ccc(-c2ccccc2C(=O)O)o1	PABP FP inh 64, ALR H2O2 inh 99, eIF4H inh 40
Cc1c(Cl)cccc1NC(=O)Cc1ccc([N+](=O)[O-])cc1	none
CCOc1ccc(NC(=O)c2cc3ccccc3cc2OC)cc1	none
Cc1cc(O)c(C=Nc2ccc(Cl)cn2)c(=O)o1	PABP FP inh 57, eIF4H inh 59
COc1ccc(CNC(=O)C(=O)NCC2OCCN2S(=O)(=O)c2ccc3c(c2)OCCO3)cc1 (stereo not given)	none
COC(=O)[C@@H](NC(=O)Nc1ccc(C(C)=O)cc1)C(C)C	eIF4H inh 57
COC(=O)NCC(c1ccc2c(c1)OCO2)N1CCN(c2ccc(OC)cc2)CC1 (stereo not given)	ALR H2O2 inh 91
CCC(=NCc1ccco1)c1c(C(F)(F)F)[nH]n(-c2nc3ccccc3s2)c1=O	ALR H2O2 inh 86.0
COc1ccc(S(=O)(=O)Nc2ccc3c(c2)C(=O)N([C@H](C)CO)C[C@H](C)[C@@H](CN(C)S(=O)(=O)c2cn(C)cn2)OCCCC[C@H](C)O3)cc1	none (no result: Efflux pump mplx, PABP FP inh, ALR H2O2 inh, UBC9 SUMO inh, eIF4H inh)
c1csc(CNc2nc(NCC3CCCCC3)c3sccc3n2)c1	none (no result: Efflux pump mplx, PABP FP inh, ALR H2O2 inh, UBC9 SUMO inh, eIF4H inh)
O=C(Nc1cc(C(F)(F)F)ccc1N1CCOCC1)C1CCCO1 (stereo not given)	none (no result: PABP FP inh, UBC9 SUMO inh, eIF4H inh)
COc1ccccc1NC(=O)CSc1nc2nccnc2c(=O)n1Cc1cccs1	ALR H2O2 inh 95.8
O=C(CSc1nnc(-c2ccncc2)o1)N1CCc2ccccc2C1	none
O=C(CSc1ccccc1C(=O)N1CCN(c2ccccc2)CC1)N1CCCC1	ALR H2O2 inh 98.4 (no result: PABP FP inh, UBC9 SUMO inh, eIF4H inh)
Cc1cc(C(=O)CSc2nc(N)cc(N)n2)c(C)n1C1CC1	UBC9 SUMO inh 50.8, eIF4H inh 81.0
O=S(=O)(NCCCCNS(=O)(=O)c1ccc(F)cc1)c1ccc(F)cc1	none (no result: PABP FP inh, UBC9 SUMO inh, eIF4H inh)
O=C(N/N=C/c1cccc(Br)c1)C1CC(=O)N(c2ccccc2)C1 (stereo not given)	none
Cc1cc(C(=O)CSc2nnnn2-c2ccccc2)c(C)n1CCc1ccccc1	none
CC(C)(C)CNC(=O)c1cccc2c1C(=O)c1ccc(-c3cc4ccccc4o3)cc1S2(=O)=O	none (no result: PABP FP inh, UBC9 SUMO inh, eIF4H inh)
Cc1cc(-c2ccco2)c(C#N)c2nc3ccccc3n12	PABP FP inh 88, eIF4H inh 88 (no result: ALR H2O2 inh)
C[C@@]12C(=O)Nc3ccc(Br)cc3C(=O)N1[C@H]1c3cc(Cl)ccc3OC[C@@H]1[C@@H]2c1ccccc1	none (no result: PABP FP inh, UBC9 SUMO inh, eIF4H inh)
CCOC(=O)c1cc2c(=O)n3ccccc3nc2n(Cc2ccccc2)c1=N	none
COc1ccc(CNC(=O)CC2C[C@H](C(=O)N3CCOCC3)[C@@]3(CCC4CCCC4)c4[nH]c5ccccc5c4CCN3C2=O)cc1OC (stereo not given in full)	none (no result: PABP FP inh, ALR H2O2 inh, UBC9 SUMO inh, eIF4H inh)
Oc1ccc2ccccc2c1C=Nc1ccc(Cl)cn1	PABP FP inh active, eIF4H inh 85
COc1cccc(-c2cc3c(=O)n(-c4ccccc4)c(=S)[nH]c3s2)c1	none
Cc1ccc([N+](=O)[O-])cc1NC(=S)NCCc1ccccc1	none
COc1c2c(c(OC)c3ccccc13)[C@@]1(OC2)O[C@H](CCO)C[C@H](O)[C@H]1O	none (no result: Efflux pump mplx, PABP FP inh, ALR H2O2 inh, UBC9 SUMO inh, eIF4H inh)
C=CCn1c(SCC(=O)NC(=O)NCc2ccco2)nc2sc(CC)cc2c1=O	PABP FP inh 28, eIF4H inh 84 (no result: ALR H2O2 inh)
CN(C)c1ccc(NC(=O)CC2NCCNC2=O)cc1 (stereo not given)	ALR H2O2 inh 99
CCOc1cc(/C=C2\SC(=S)N(NS(=O)(=O)c3ccc(C)cc3)C2=O)ccc1O	ALR H2O2 inh 99 (no result: PABP FP inh, UBC9 SUMO inh, eIF4H inh)
COc1ccccc1OCC(=O)NNC(=S)NC(=O)c1ccco1	ALR H2O2 inh 89
